Assay results as given in PubChem BioAssay (NCATS).
Records with an inconclusive call do not appear. Entries that show only a call come without a potency. Values without a mark were called inactive. Active and inactive are the calls of the source. Calls follow the shape of the dose curve; as a rule, active = well fitted curve in the direction sought with a large enough effect; inconclusive = small, poorly fitted or top-dose-only effect, or another doubt; inactive = no such curve, though single readings can be large; an effect the other way counts as inactive or inconclusive.

Legend:
[1] = target: Rap guanine nucleotide exchange factor 3 (Homo sapiens) (UniProt O95398); assay: Confirmatory qHTS for antagonist of cAMP-regulated guanine nucleotide exchange factor 3 (EPAC1) (AID 1645880); also: nearly all actives have a fitted effect of over 55% in size; also: potency is read from the fitted curve at half-maximal effect
Procedure, shortened: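 Released BODIPY-GDP fluoresces less than Rap1-bound BODIPY-GDP; the signal is followed at 480/540 nm at 5-min intervals over 30 min, after 5 min at room temperature. Reactions contain 100 nM EPAC1, 250 nM RAP1B-BODIPY-GDP and 50 uM GDP; results are normalized to ATA and DMSO.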

[2] = target: Rap guanine nucleotide exchange factor 3 (Homo sapiens) (UniProt O95398); assay: Confirmatory qHTS for agonist of cAMP-regulated guanine nucleotide exchange factor 3 (EPAC1) (AID 1645881); also: nearly all actives have a fitted effect of over 75% in size; also: potency is read from the fitted curve at half-maximal effect;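 as to activation: EPAC1 catalysed release of BODIPY-GDP from Rap1B seen as fluorescence loss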
[3] = target: Rap guanine nucleotide exchange factor 4 (Homo sapiens) (UniProt Q8WZA2); assay: Confirmatory qHTS for agonist of cAMP-regulated guanine nucleotide exchange factor 4 (EPAC2) (AID 1645884);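 also: nucleotide exchange releases bodipy-GDP from Rap1 and this lowers its fluorescence; nearly all actives have a fitted effect of over 65% in size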; also: potency is read from the fitted curve at half-maximal effect
[4] = target: Rap guanine nucleotide exchange factor 4 (Homo sapiens) (UniProt Q8WZA2); assay: Confirmatory qHTS for antagonist of cAMP-regulated guanine nucleotide exchange factor 4 (EPAC2) (AID 1645885); also: nearly all actives have a fitted effect of over 25% in size; also: potency is read from the fitted curve at half-maximal effect
[5] = target: Rap guanine nucleotide exchange factor 3 (Homo sapiens) (UniProt O95398); assay: Counterscreen qHTS for antagonist of cAMP-regulated guanine nucleotide exchange factor 3 (EPAC1) (AID 1645888)
Procedure, shortened: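 Rap1B–BODIPY-GDP (250 nM) with 50 uM GDP; compounds pin-transferred to 9.74 nM–152 uM final (activator) or from 7.32 nM upwards (inhibitor). Fluorescence Ex/Em 480/540 nm read at 5 and 30 min, then after adding cAMP or buffer, at room temperature.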

Sequence of Rap guanine nucleotide exchange factor 4 (Homo sapiens) (Q8WZA2 whole entry, looked up): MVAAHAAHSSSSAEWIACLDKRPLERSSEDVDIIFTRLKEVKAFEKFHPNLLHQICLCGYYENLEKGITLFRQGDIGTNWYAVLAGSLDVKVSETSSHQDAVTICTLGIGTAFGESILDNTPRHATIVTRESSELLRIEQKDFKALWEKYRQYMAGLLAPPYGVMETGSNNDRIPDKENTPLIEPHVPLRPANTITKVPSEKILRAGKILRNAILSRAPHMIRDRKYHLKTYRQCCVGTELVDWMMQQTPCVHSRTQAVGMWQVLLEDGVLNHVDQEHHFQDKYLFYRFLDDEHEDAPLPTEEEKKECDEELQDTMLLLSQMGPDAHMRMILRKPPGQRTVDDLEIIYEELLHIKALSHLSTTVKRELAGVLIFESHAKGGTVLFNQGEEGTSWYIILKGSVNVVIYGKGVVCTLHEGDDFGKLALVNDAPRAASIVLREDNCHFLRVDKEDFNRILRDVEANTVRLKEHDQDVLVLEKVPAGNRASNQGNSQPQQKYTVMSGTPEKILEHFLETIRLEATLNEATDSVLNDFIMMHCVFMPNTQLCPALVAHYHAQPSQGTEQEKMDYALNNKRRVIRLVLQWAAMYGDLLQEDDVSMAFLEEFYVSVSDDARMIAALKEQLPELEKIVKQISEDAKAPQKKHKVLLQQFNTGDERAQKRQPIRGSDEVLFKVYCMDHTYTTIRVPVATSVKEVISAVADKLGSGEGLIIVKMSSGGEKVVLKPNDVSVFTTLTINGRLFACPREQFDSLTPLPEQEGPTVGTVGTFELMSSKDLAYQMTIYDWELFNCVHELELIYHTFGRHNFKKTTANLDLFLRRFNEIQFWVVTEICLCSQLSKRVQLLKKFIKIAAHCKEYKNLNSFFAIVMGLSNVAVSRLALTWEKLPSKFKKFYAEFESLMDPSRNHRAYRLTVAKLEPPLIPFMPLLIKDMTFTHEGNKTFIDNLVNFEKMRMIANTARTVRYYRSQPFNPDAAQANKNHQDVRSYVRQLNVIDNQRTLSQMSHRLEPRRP
Sequence of Rap guanine nucleotide exchange factor 3 (Homo sapiens) (O95398 whole entry, looked up): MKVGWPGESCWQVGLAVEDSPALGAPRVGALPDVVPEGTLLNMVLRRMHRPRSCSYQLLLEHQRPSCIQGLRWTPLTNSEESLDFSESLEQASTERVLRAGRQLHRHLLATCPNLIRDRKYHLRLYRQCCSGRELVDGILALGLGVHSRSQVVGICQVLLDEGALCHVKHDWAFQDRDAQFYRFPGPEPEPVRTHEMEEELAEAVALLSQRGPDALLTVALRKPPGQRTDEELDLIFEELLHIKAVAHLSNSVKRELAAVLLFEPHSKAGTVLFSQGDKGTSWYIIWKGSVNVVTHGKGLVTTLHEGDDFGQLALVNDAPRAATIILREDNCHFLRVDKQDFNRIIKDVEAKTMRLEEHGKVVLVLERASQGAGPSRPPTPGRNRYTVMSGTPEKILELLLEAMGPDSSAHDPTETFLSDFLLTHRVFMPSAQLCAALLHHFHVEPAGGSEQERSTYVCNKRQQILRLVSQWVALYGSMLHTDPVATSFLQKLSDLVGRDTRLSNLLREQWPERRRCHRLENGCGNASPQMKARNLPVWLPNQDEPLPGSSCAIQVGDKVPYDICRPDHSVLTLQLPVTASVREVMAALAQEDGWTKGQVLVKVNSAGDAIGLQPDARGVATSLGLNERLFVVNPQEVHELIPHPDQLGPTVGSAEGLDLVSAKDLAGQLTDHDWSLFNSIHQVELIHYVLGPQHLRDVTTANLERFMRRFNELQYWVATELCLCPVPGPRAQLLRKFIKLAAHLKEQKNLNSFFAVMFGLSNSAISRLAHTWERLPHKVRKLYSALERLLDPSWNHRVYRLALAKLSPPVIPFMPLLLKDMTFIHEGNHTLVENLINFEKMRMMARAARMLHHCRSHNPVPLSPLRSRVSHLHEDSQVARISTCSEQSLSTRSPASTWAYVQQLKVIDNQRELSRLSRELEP

SMILES	Potency [1]	Potency [2]	activation [3]	Potency [4]	activity change, negative = inhibition [5]	Potency [3]	Potency [5]	outcome [4]
CC(C)(CNC(=O)Cc1ccc(NS(=O)(=O)c2cccc(C(F)(F)F)c2)cc1)N1CCOCC1	inactive	inactive	1.17% [at 17.1 µM, percent relative to cAMP agonist control]	inactive	10.3% [at 30.8 µM]	–	–	–
COc1ccc(NC(=O)c2c(-c3ccccc3)c(-c3ccccc3)nn(C)c2=O)cc1OC	inactive	inactive	–	inactive	–	inactive	inactive	–
Cc1cccc(C2c3[nH]c4ccccc4c3CCN2Cc2cccn2-c2ncccn2)c1 (stereo not given)	inactive	inactive	-1.28% [at 17.1 µM, percent relative to cAMP agonist control]	inactive	-4.15% [at 30.8 µM]	–	–	–
Cc1cc(C)cc(-c2nnc(SCc3ccc(C(=O)O)cc3)o2)c1	inactive	inactive	0% [at 17.1 µM, percent relative to cAMP agonist control]	inactive	-19.9% [at 30.8 µM]	–	–	–
CC(C)Cc1csc(NC(=O)c2ccc(F)cc2)c1C(=O)O	inactive	inactive	–	inactive	–	inactive	inactive	–
O=c1c(Cl)c(Cl)cnn1Cc1nnc(-c2ccccc2Br)o1	42.6 µM (active)	inactive	–	inactive	–	inactive	inactive	–
Cc1cc(C)cc(C(O)c2ncc(-c3ccccc3Cl)[nH]2)c1 (stereo not given)	inactive	inactive	2.23% [at 17.1 µM, percent relative to cAMP agonist control]	inactive	-7.63% [at 30.8 µM]	–	–	–
O=C(c1ccc2nc(N3CCOCC3)sc2c1)N1CCC(Cc2ccccc2)CC1	inactive	inactive	–	inactive	–	inactive	inactive	–
Nc1ncnc2c1nc(Br)n2[C@@H]1O[C@@H]2COP(=O)(O)O[C@H]2[C@H]1O	5.36 µM (active)	7.08 µM (active)	–	inactive	–	2.24 µM (active)	inactive	–
COc1cc(/C=C(/C#N)c2nc(-c3cc4ccccc4oc3=O)cs2)ccc1O	inactive	inactive	–	–	–	inactive	inactive	inactive [at 12.7 µM]
COc1ccc(C(=O)Nc2ccc(-c3cc4ccccc4oc3=O)c(C)c2)cc1Br	inactive	inactive	–	inactive	–	inactive	inactive	–
COC(=O)CNc1cc(S(=O)(=O)N2CCCCC2)ccc1Oc1cccc(C)c1	inactive	inactive	–	inactive	–	inactive	inactive	–
COC(=O)c1c(SC)nc2ccccc2c1OCc1cccc(C)c1	inactive	inactive	–	inactive	–	inactive	inactive	–
Cc1nn(CSc2c(F)c(F)c(F)c(F)c2F)c(C)c1[N+](=O)[O-]	inactive	inactive	0.798% [at 17.1 µM, percent relative to cAMP agonist control]	inactive	-18.4% [at 30.8 µM]	–	–	–
NNc1nc2c(Cl)c(Cl)ccc2s1	inactive	inactive	7.89% [at 17.1 µM, percent relative to cAMP agonist control]	inactive	3.53% [at 30.8 µM]	–	–	–
O=C1C=C(N2CCCCC2)c2ccccc2C1=O	25.1 µM (active)	inactive	2.92% [at 17.1 µM, percent relative to cAMP agonist control]	inactive	-3.66% [at 30.8 µM]	–	–	–
O=C(CCc1ccc(O)c(O)c1)N/N=C/c1cc2c(cc1[N+](=O)[O-])OCO2	23.9 µM (active)	inactive	–	inactive	–	inactive	inactive	–
C=CCSc1nc2ccccc2c(=O)n1C1CCOC(C)(C)C1 (stereo not given)	inactive	inactive	–	inactive	–	inactive	inactive	–
Nn1cnnc1N/N=C/c1ccc(Cl)c([N+](=O)[O-])c1	inactive	inactive	–	inactive	–	inactive	inactive	–
CC(C)(C)NC(=O)NC(=O)CN1CCc2ccccc21	inactive	inactive	4.54% [at 17.1 µM, percent relative to cAMP agonist control]	inactive	5.54% [at 30.8 µM]	–	–	–
COc1ccc(NC(=O)C2=NN(c3ccccc3)C(=O)CC2)cn1	inactive	inactive	–	inactive	–	inactive	inactive	–
O=c1[nH]c2cc3c(cc2cc1CN(Cc1ccccc1)Cc1nnnn1Cc1ccco1)OCCO3	42.6 µM (active)	inactive	–	inactive	–	inactive	inactive	–
COc1cnc(-c2ccccn2)nc1Oc1cccc(Cl)c1	inactive	inactive	–	10.7 µM (active)	–	inactive	inactive	–
Cc1cc(SCC(=O)c2ccc(O)c(O)c2)nc2ccccc12	14.1 µM (active)	inactive	11.2% [at 17.1 µM, percent relative to cAMP agonist control]	inactive	-6.86% [at 30.8 µM]	–	–	–
Cc1cccc(Cn2c(SCc3ccc(C(=O)N4CCCCCC4)cc3)nc3ccncc32)c1	inactive	inactive	–	inactive	–	inactive	inactive	–
